Among the data in PubChem BioAssay (NCI) are growth inhibition values, retold here.

Each structure is given as a SMILES string. About 79,000 compounds went through this panel and 15% of them were active in at least one assay; those are over-represented in the sample as a whole. Values without a mark were called inactive. Calls of active or inactive are those of the source. Rule as the data show it: active = growth inhibition above about 70%; inactive = the rest.

A short description of experiment [1]: NCI Yeast Anticancer Drug Screen. Data for the rad50 strain (AID 155).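 Also: 0% = growth of vehicle-only cultures of the same strain.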 The settings on record: S. cerevisiae rad50 strain growth inhibition, hits give high values. The gist of the method: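 Genetically altered yeast (DNA repair pathway); compound treatment; growth inhibition vs vehicle ctrl.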
The nature of experiment [2]: NCI Yeast Anticancer Drug Screen. Data for the mec2-1 strain (AID 157). As to conditions: S. cerevisiae mec2-1 strain, hits give high values. The gist of the method: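 Test agents were screened against the mec2-1 yeast strain, with defined DNA repair or cell cycle alteration. Growth was scored as inhibition against vehicle-only controls.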
The nature of experiment [3]: NCI Yeast Anticancer Drug Screen. Data for the sgs1 mgt1 strain (AID 161).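 Also: 0% = growth of cultures given vehicle only.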 The settings on record: S. cerevisiae sgs1 mgt1 strain, hits give high values. The gist of the method:
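Test agents were incubated with a DNA-repair-mutant yeast strain. Growth was then read and compared against vehicle-treated controls.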

A short description of experiment [4]: NCI Yeast Anticancer Drug Screen. Data for the cln2 rad14 strain (AID 165).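 Also: 0% = growth equal to vehicle treated cultures.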 The settings on record: S. cerevisiae cln2 rad14 strain, hits give high values. The gist of the method:
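Growth of compound-exposed yeast (cln2 rad14 genotype) measured and expressed as inhibition relative to vehicle.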

Experiment [5] can be described thus: NCI Yeast Anticancer Drug Screen. Data for the bub3 strain (AID 167). The settings on record: S. cerevisiae bub3 mutant strain, hits give high values. The gist of the method: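 Yeast carrying a defined mutation is treated with each compound, and growth is compared with that of vehicle-exposed cells to give inhibition.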
The nature of experiment [6]: NCI Yeast Anticancer Drug Screen. Data for the mlh1 rad18 strain (AID 175). As to conditions: S. cerevisiae mlh1 rad18 strain growth inhibition, hits give high values. The gist of the method:
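In this whole-cell yeast screen, a strain with altered DNA damage repair is challenged with compound, and its growth is measured against matched vehicle-treated controls.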

[7] abbreviates: at 5.0 µM (retest, dose inferred, filed as 0.5).
The mark [8] stands for this setting: at 50.0 µM (retest, dose inferred, filed as 5.0).

Turning to `CC1=C(C)CC2C(=O)C(C(O)CC(C)C)=CC(=O)C2C1` (configuration not stated), the growth inhibition in experiment [1] (setting [7]) was -4%; in experiment [1] (setting [8]), 91% (active); in experiment [1] (at 50.0 µM) it was 97.8% (active); in experiment [2] (setting [7]), -5%; in experiment [2] (setting [8]) it was 91% (active); in experiment [2] (at 50.0 µM) it was 98.5% (active). The growth inhibition in experiment [3] (setting [7]) was -5%; in experiment [3] (setting [8]) it was 98% (active); in experiment [3] (at 50.0 µM), 98.8% (active); in experiment [4] (setting [7]), -13%; in experiment [4] (setting [8]), 86% (active); in experiment [4] (at 50.0 µM), 95.5% (active). Moreover, the growth inhibition in experiment [5] (setting [7]) is -10%; in experiment [5] (setting [8]), 97% (active); in experiment [5] (at 50.0 µM), 98.2% (active); in experiment [6] (setting [7]), -9%; in experiment [6] (setting [8]), 97% (active); in experiment [6] (at 50.0 µM), 98.9% (active).

For the molecule `CC[N+](CC)(CC)Cc1ccc(C[N+](CC)(CC)CC)cc1`, the growth inhibition in experiment [1] (setting [7]) is 8%; in experiment [1] (setting [8]), -4%; in experiment [1] (at 50.0 µM) it was 16.9%; in experiment [2] (setting [7]), 1%; in experiment [2] (setting [8]) it was -2%; in experiment [2] (at 50.0 µM), 54.2%. Further, the growth inhibition in experiment [3] (setting [7]) is 6%; in experiment [3] (setting [8]), -15%; in experiment [3] (at 50.0 µM) it was -0.8%; in experiment [4] (setting [7]), 4%; in experiment [4] (setting [8]), 7%; in experiment [4] (at 50.0 µM), 92.4% (active). For the same molecule, the growth inhibition in experiment [5] (setting [7]) is 5%; in experiment [5] (setting [8]), -4%; in experiment [5] (at 50.0 µM), 95.5% (active); in experiment [6] (setting [7]) it was 2%; in experiment [6] (setting [8]), -4%; in experiment [6] (at 50.0 µM), 17.4%.

Take `O=C(c1ccc([N+](=O)[O-])cc1)C(Br)C(Br)c1ccnc2ccccc12` (configuration not stated): the growth inhibition is 25% in experiment [1] (setting [7]); 80% (active) in experiment [1] (setting [8]); 98.2% (active) in experiment [1] (at 50.0 µM); 23% in experiment [2] (setting [7]); 63% in experiment [2] (setting [8]); 99.1% (active) in experiment [2] (at 50.0 µM). The growth inhibition in experiment [3] (setting [7]) is 21%; in experiment [3] (setting [8]), 91% (active); in experiment [3] (at 50.0 µM), 98.9% (active); in experiment [4] (setting [7]), -1%; in experiment [4] (setting [8]), 69%; in experiment [4] (at 50.0 µM), 96.7% (active). For the same molecule, the growth inhibition was 3% in experiment [5] (setting [7]); 86% (active) in experiment [5] (setting [8]); 98.8% (active) in experiment [5] (at 50.0 µM); 18% in experiment [6] (setting [7]); 95% (active) in experiment [6] (setting [8]); 98.8% (active) in experiment [6] (at 50.0 µM).

For `Cc1c(N)nc(C(CC(N)=O)NCC(N)C(N)=O)nc1C(=O)NC(C(=O)NC(C)C(O)C(C)C(=O)NC(C(=O)NCCc1nc(-c2nc(C(=O)NCCCNC(C)c3ccccc3)cs2)cs1)C(C)O)C(OC1OC(CO)C(O)C(O)C1OC1OC(CO)C(O)C(OC(N)=O)C1O)c1cnc[nH]1` (configuration not stated), the growth inhibition in experiment [1] (setting [7]) was 97% (active); in experiment [1] (setting [8]) it was 98% (active); in experiment [1] (at 50.0 µM), 92.2% (active); in experiment [2] (setting [7]), 97% (active); in experiment [2] (setting [8]), 99% (active); in experiment [2] (at 50.0 µM), 93.5% (active). Further, the growth inhibition in experiment [3] (setting [7]) is 95% (active); in experiment [3] (setting [8]) it was 98% (active); in experiment [3] (at 50.0 µM), 93.5% (active); in experiment [4] (setting [7]) it was 85% (active); in experiment [4] (setting [8]), 93% (active); in experiment [4] (at 50.0 µM), 90.4% (active). In addition, the growth inhibition in experiment [5] (setting [7]) is 93% (active); in experiment [5] (setting [8]), 98% (active); in experiment [5] (at 50.0 µM), 93.3% (active); in experiment [6] (setting [7]), 98% (active); in experiment [6] (setting [8]) it was 99% (active); in experiment [6] (at 50.0 µM), 92.2% (active).

In the case of `CCOc1ccccc1C(=O)Oc1cccc(C)c1`, the growth inhibition in experiment [1] (setting [7]) is -7%; in experiment [1] (setting [8]), -1%; in experiment [1] (at 50.0 µM), 1.95%; in experiment [2] (setting [7]), -8%; in experiment [2] (setting [8]), -18%; in experiment [2] (at 50.0 µM), -9.75%. For the same molecule, the growth inhibition is -2% in experiment [3] (setting [7]); 12% in experiment [3] (setting [8]); 5.55% in experiment [3] (at 50.0 µM); -21% in experiment [4] (setting [7]); 32% in experiment [4] (setting [8]); -5.2% in experiment [4] (at 50.0 µM). Further, the growth inhibition in experiment [5] (setting [7]) is 6%; in experiment [5] (setting [8]), -6%; in experiment [5] (at 50.0 µM) it was 11.8%; in experiment [6] (setting [7]), -19%; in experiment [6] (setting [8]), 17%; in experiment [6] (at 50.0 µM) it was 18.9%.

On to `COc1ccc(C2=C(Cl)C(=O)N(c3ccccc3Cl)C(=O)C2(Cl)Cl)cc1`, for which the growth inhibition was 19% in experiment [1] (setting [7]); 96% (active) in experiment [1] (setting [8]); 92.7% (active) in experiment [1] (at 50.0 µM); -1% in experiment [2] (setting [7]); 95% (active) in experiment [2] (setting [8]); 98.7% (active) in experiment [2] (at 50.0 µM). For the same molecule, the growth inhibition is 17% in experiment [3] (setting [7]); 97% (active) in experiment [3] (setting [8]); 97.5% (active) in experiment [3] (at 50.0 µM); -5% in experiment [4] (setting [7]); 96% (active) in experiment [4] (setting [8]); 71.5% (active) in experiment [4] (at 50.0 µM). The growth inhibition in experiment [5] (setting [7]) is 0%; in experiment [5] (setting [8]) it was 97% (active); in experiment [5] (at 50.0 µM) it was 97.1% (active); in experiment [6] (setting [7]), 17%; in experiment [6] (setting [8]) it was 80% (active); in experiment [6] (at 50.0 µM), 97.4% (active).

For `Cc1cn(C(C#N)=C(C#N)C#N)c2ccccc12`, the growth inhibition in experiment [1] (setting [7]) is 0%; in experiment [1] (setting [8]) it was 25%; in experiment [1] (at 50.0 µM), 14.4%; in experiment [2] (setting [7]), 6%; in experiment [2] (setting [8]), 11%; in experiment [2] (at 50.0 µM), 22.5%. The growth inhibition in experiment [3] (setting [7]) was -8%; in experiment [3] (setting [8]), 32%; in experiment [3] (at 50.0 µM), -4.65%; in experiment [4] (setting [7]) it was -2%; in experiment [4] (setting [8]) it was 26%; in experiment [4] (at 50.0 µM), -37.4%. Besides, the growth inhibition in experiment [5] (setting [7]) is -2%; in experiment [5] (setting [8]), -3%; in experiment [5] (at 50.0 µM) it was 18.2%; in experiment [6] (setting [7]), 1%; in experiment [6] (setting [8]), 16%; in experiment [6] (at 50.0 µM), -16.2%.

For the molecule `CCC(=O)c1cc2ccccc2c2ccccc12`, the growth inhibition in experiment [1] (setting [7]) was 4%; in experiment [1] (setting [8]), 44%; in experiment [1] (at 50.0 µM), 66.3%; in experiment [2] (setting [7]), 0%; in experiment [2] (setting [8]) it was 20%; in experiment [2] (at 50.0 µM), 39%. Further, the growth inhibition was 0% in experiment [3] (setting [7]); 40% in experiment [3] (setting [8]); 37.3% in experiment [3] (at 50.0 µM); -3% in experiment [4] (setting [7]); 0% in experiment [4] (setting [8]); 9.9% in experiment [4] (at 50.0 µM). The growth inhibition was 5% in experiment [5] (setting [7]); 74% (active) in experiment [5] (setting [8]); 75.8% (active) in experiment [5] (at 50.0 µM); -2% in experiment [6] (setting [7]); 61% in experiment [6] (setting [8]); 41.5% in experiment [6] (at 50.0 µM).

With `O=C(NO)C(=O)Nc1cc(Cl)ccc1Cl`, the growth inhibition in experiment [1] (setting [7]) is 7%; in experiment [1] (setting [8]) it was 57%; in experiment [1] (at 50.0 µM) it was 86.8% (active); in experiment [2] (setting [7]) it was -8%; in experiment [2] (setting [8]) it was 90% (active); in experiment [2] (at 50.0 µM), 73% (active). In addition, the growth inhibition in experiment [3] (setting [7]) is -3%; in experiment [3] (setting [8]), 89% (active); in experiment [3] (at 50.0 µM) it was 79.8% (active); in experiment [4] (setting [7]) it was 2%; in experiment [4] (setting [8]), 94% (active); in experiment [4] (at 50.0 µM), 74.5% (active). In addition, the growth inhibition in experiment [5] (setting [7]) is -28%; in experiment [5] (setting [8]) it was 94% (active); in experiment [5] (at 50.0 µM), 85.9% (active); in experiment [6] (setting [7]), -2%; in experiment [6] (setting [8]), 94% (active); in experiment [6] (at 50.0 µM), 77.7% (active).
